High-throughput results as filed in PubChem BioAssay.
tim10-1 inh = tim10-1 yeast growth inhibition; AID 463190; inhibition, % at 20 µM; hit rate 2.2% among 330,000; S. cerevisiae tim10-1 ts strain growth, BacTiter-Glo, 24 h;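 active means inhibition of at least 40%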;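 further: mutant grown at 25 °C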
NALP1 inh = NALP1 inhibition. S. cerevisiae NALP1/ASC/caspase-1 growth, X-gal OD620, 72 h. inhibition, % at 10 µM. hit rate 0.61% among 280,000. AID 2071; in the data active means inhibition mostly above about 24%, no sharp cut-off; inactive means mostly below about 32%
TIM10 inh = growth inhibitors of TIM10 yeast strain. S. cerevisiae TIM10 strain growth, BacTiter-Glo luminescence, 24 h. inhibition, % at 10 µM. hit rate 1.4% among 330,000. AID 463195;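 active means inhibition of 40% or more at the single tested concentration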;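 further: wild-type TIM10 isogenic control strain grown at permissive 25 °C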
NLRP3 yeast inh = inhibitors of NALP3 inflammasome in yeast; Yeast reconstituted NLRP3/ASC/caspase-1, beta-gal luminescence, 24 h; inhibition, % at 10 µM; hit rate 0.39% among 330,000; AID 2825;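 active means inhibition of 50% or more; inactive means inhibition below 50%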
tim23-1 inh = tim23-1 yeast growth inhibition | S. cerevisiae tim23-1 growth, BacTiter-Glo luminescence, 24 h | inhibition, % at 20 µM | hit rate 1.3% among 330,000 | AID 463212;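 active means growth inhibition of the mutant yeast at or above 50%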;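 further: temperature-sensitive mutant grown at 25 °C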
tim10 confirm = TIM10 yeast growth inhibition, confirmed; shares compounds with TIM10 inh; S. cerevisiae tim10 strain growth, BacTiter-Glo luminescence, 24 h; inhibition, % at 10 µM; hit rate 63% among 4,600; AID 463215;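 active means inhibition of yeast growth at or above a set limit in either of two replicates at 10 µM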; further: this counterscreen used the strain with wild-type TIM10
tim23-1 confirm = confirmation of tim23-1 mutant yeast growth inhibitors; shares compounds with tim23-1 inh; S. cerevisiae tim23-1 growth, BacTiter-Glo luminescence, 24 h; inhibition, % at 20 µM; hit rate 83% among 4,400; AID 463218;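 active means inhibition above about 39% in either of two replicate wells at 20 µM, limit read from the data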;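 further: temperature-sensitive tim23-1 mutant grown at 25 °C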
Large screens that a line does not name were inactive (follow-up assays come after a bar, where shown). Only some compounds are listed: those with a hit (about 4% of all), similar ones and a draw of the others.

CN1CCN(c2nc(-c3ccncc3)nc3ccccc23)CC1	none
CCc1sc(C(=O)Nc2ccc3c(c2)OCCO3)cc1Br	TIM10 inh 54.0, tim23-1 inh 78.7 | tim10 confirm 47.3 | tim23-1 confirm 84.9
COc1ccc(-n2c(C)cc(C(=O)CSc3ccc(NC(C)=O)cc3)c2C)cc1	TIM10 inh 41.0, tim23-1 inh 62.0 | tim10 confirm inactive | tim23-1 confirm 48.9
COc1ccc(OC)c2[nH]c(C(=O)N/N=C/c3ccccc3O)cc12	TIM10 inh 44.7, tim23-1 inh 54.3 | tim10 confirm inactive | tim23-1 confirm 49.8
COCCCN(C(=S)Nc1cc(Cl)cc(Cl)c1)C(C)c1ccccn1 (stereo not drawn)	tim23-1 inh 62.7 (no result: NALP1 inh) | tim23-1 confirm 52.7
COc1ccccc1N1CCN(C(=O)c2cc3cc(F)ccc3[nH]2)CC1	none
CCOC(=O)c1cnc2c(C)c(Cl)ccc2c1NCCCN1CCOCC1	TIM10 inh 65.3, tim23-1 inh 50.8 | tim10 confirm 59.8 | tim23-1 confirm 41.1
CCNc1nc(N)nc(-c2cc(Cl)ccc2O)n1	TIM10 inh 50, tim23-1 inh 56 | tim10 confirm inactive | tim23-1 confirm inactive
Cn1c(SCC(=O)N2CCCC2)nc2ccccc21	none
CC1CCCN(C(=O)c2ccc(-c3ccccc3Cl)o2)C1 (stereo not drawn)	none (no result: NALP1 inh)
CC1=NN(c2ccc(C(=O)O)cc2)C(=O)/C1=C/c1ccc(-c2ccccc2F)o1	TIM10 inh 43.5, tim23-1 inh 62.2 | tim10 confirm inactive | tim23-1 confirm 39.1
COc1cc(C=C(c2nc3ccccc3s2)c2nc3ccccc3s2)cc(OC)c1O	none (no result: NALP1 inh)
Brc1ccc2ncnc(Nc3cccc4ccccc34)c2c1	TIM10 inh 41.4, tim23-1 inh 72.6 | tim10 confirm inactive | tim23-1 confirm 47.4
O=C(CCl)N1c2ccccc2OCC1c1ccccc1 (stereo not drawn)	none
CCN(CC)c1ccc(/C=N/NC(=O)c2c(Cl)cnn2C)c(O)c1	TIM10 inh 58, tim23-1 inh 67 | tim10 confirm inactive | tim23-1 confirm 62
CC(=O)Nc1cccc(NC(=O)CSc2n[nH]c(-c3ccccc3)n2)c1	none (no result: NALP1 inh)
CN1CCN(c2ccc(CNS(=O)(=O)c3ccc(F)cc3Cl)cc2)CC1	none
NC(=S)Nc1ccc(Cl)c(Cl)c1	none (no result: NALP1 inh)
CCCCCCNc1c([N+](=O)[O-])c(=O)sc2ccccc12	none
CN(C)c1ccc(/C=C/c2c([N+](=O)[O-])c(=O)n(C)c(=O)n2C)cc1	none
S=C1SCN(Cc2ccccc2)CN1Cc1ccccc1	none
COc1cc(/C=N/NC(=O)c2ccccn2)ccc1OC(=O)c1cccs1	none
NNc1nc2c(Cl)c(Cl)ccc2s1	TIM10 inh 41.1, tim23-1 inh 68.2 | tim10 confirm 27.9 | tim23-1 confirm 52.1
CCOC(=O)c1cnc(-n2nc(C)cc2C)nc1NC1CCCC1	TIM10 inh 44.6, tim23-1 inh 52.3 | tim10 confirm 50.8 | tim23-1 confirm 43.5
CCCn1c2c(c(O)c(C(=O)Nc3nc(C)cs3)c1=O)CCCC2	none (no result: tim10-1 inh, TIM10 inh, NLRP3 yeast inh, tim23-1 inh)
Cc1cccc(C(=O)O/N=C(\N)c2ccccn2)c1	none
CC(C)c1ccc(NC(=O)N2CCc3ccccc3C2)cc1	TIM10 inh 45, tim23-1 inh 52 | tim10 confirm 31 | tim23-1 confirm 50
O=C(CCN1CCN(Cc2ccccc2)CC1)NNC(=O)Nc1cccc(Cl)c1	none
Nn1cnc2scc(-c3cccs3)c2c1=O	none
Cc1cc(C(=O)N/N=C/c2ccc([N+](=O)[O-])s2)c2ccccc2n1	tim23-1 inh 65 | tim23-1 confirm 59
Cc1ccc(-c2nc3ccccc3[nH]2)s1	TIM10 inh 40.2, tim23-1 inh 51.3 | tim10 confirm inactive | tim23-1 confirm 70.7
Clc1ccc(-c2nnc(NCc3ccccc3)c3ccccc23)cc1	TIM10 inh 54, tim23-1 inh 68 | tim10 confirm 57 | tim23-1 confirm 71
